Screen size: about 5,500 compounds; about 2,000 (36%) were called active. Inconclusive results (about 18%) are left out. Rule as the data show it: active = normalized growth mostly below about 0.91 (no sharp cut-off); inconclusive = no clear call, values can overlap the other calls; inactive = mostly above about 0.92. The list shows a part of the results.
Test: chemical genetic growth profiling, strain panel (AID 1159580);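 also: tested at 20 µM; growth read once vehicle control cultures reached saturation at 30 °C; 1 = growth at the plate median or of vehicle wells; lower values mean less growth of the strain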
Conditions: growth OD
[1] = S. cerevisiae deletion strains, locus YAR019C, strain CDC15, hits give low values
[2] = S. cerevisiae deletion strains, locus YBL105C, strain PKC1, hits give low values
[3] = S. cerevisiae deletion strains, locus YBR135W, strain CKS1, hits give low values
[4] = S. cerevisiae deletion strains, locus YBR136W, strain MEC1, hits give low values
[5] = S. cerevisiae deletion strains, locus YBR160W, strain CDC28, hits give low values
[6] = S. cerevisiae deletion strains, locus YDL017W, strain CDC7, hits give low values
[7] = S. cerevisiae deletion strains, locus YDL028C, strain MPS1, hits give low values
[8] = S. cerevisiae deletion strains, locus YDL101C, strain DUN1, hits give low values
[9] = S. cerevisiae deletion strains, locus YDL108W, strain KIN28, hits give low values
[10] = S. cerevisiae deletion strains, locus YDL132W, strain cdc53, hits give low values
[11] = S. cerevisiae deletion strains, locus YDL214C, strain PRR2, hits give low values
[12] = S. cerevisiae deletion strains, locus YDR052C, strain DBF4, hits give low values
[13] = S. cerevisiae deletion strains, locus YDR054C, strain cdc34, hits give low values
[14] = S. cerevisiae deletion strains, locus YDR226W, strain ADK1, hits give low values
[15] = S. cerevisiae deletion strains, locus YDR477W, strain SNF1, hits give low values
[16] = S. cerevisiae deletion strains, locus YER123W, strain YCK3, hits give low values
[17] = S. cerevisiae deletion strains, locus YER133W, strain GLC7, hits give low values
[18] = S. cerevisiae deletion strains, locus YFL009W, strain cdc4, hits give low values
[19] = S. cerevisiae deletion strains, locus YFL029C, strain CAK1, hits give low values
[20] = S. cerevisiae deletion strains, locus YFR003C, strain YPI1, hits give low values
[21] = S. cerevisiae deletion strains, locus YFR019W, strain FAB1, hits give low values
[22] = S. cerevisiae deletion strains, locus YFR028C, strain CDC14, hits give low values
[23] = S. cerevisiae deletion strains, locus YGR040W, strain KSS1, hits give low values
[24] = S. cerevisiae deletion strains, locus YGR052W, strain FMP48, hits give low values
[25] = S. cerevisiae deletion strains, locus YGR092W, strain DBF2, hits give low values
[26] = S. cerevisiae deletion strains, locus YHR030C, strain SLT2, hits give low values
[27] = S. cerevisiae deletion strains, locus YHR079C, strain IRE1, hits give low values
[28] = S. cerevisiae deletion strains, locus YHR082C, strain KSP1, hits give low values
[29] = S. cerevisiae deletion strains, locus YHR205W, strain SCH9, hits give low values
[30] = S. cerevisiae deletion strains, locus YIL147C, strain SLN1, hits give low values
[31] = S. cerevisiae deletion strains, locus YJL095W, strain BCK1, hits give low values
[32] = S. cerevisiae deletion strains, locus YJL128C, strain PBS2, hits give low values
[33] = S. cerevisiae deletion strains, locus YJL157C, strain FAR1, hits give low values
[34] = S. cerevisiae deletion strains, locus YJR016C, strain ILV3, hits give low values
[35] = S. cerevisiae deletion strains, locus YJR066W, strain TOR1 (second series), hits give low values
[36] = S. cerevisiae deletion strains, locus YJR066W, strain TOR1, hits give low values
[37] = S. cerevisiae deletion strains, locus YKL048C, strain ELM1, hits give low values
[38] = S. cerevisiae deletion strains, locus YKL067W, strain YNK1, hits give low values
[39] = S. cerevisiae deletion strains, locus YKL101W, strain HSL1, hits give low values
[40] = S. cerevisiae deletion strains, locus YKL193C, strain SDS22, hits give low values
[41] = S. cerevisiae deletion strains, locus YKL203C, strain TOR2, hits give low values
[42] = S. cerevisiae deletion strains, locus YLR113W, strain HOG1, hits give low values
[43] = S. cerevisiae deletion strains, locus YLR133W, strain CKI1, hits give low values
[44] = S. cerevisiae deletion strains, locus YLR403W, strain SFP1, hits give low values
[45] = S. cerevisiae deletion strains, locus YML070W, strain DAK1, hits give low values
[46] = S. cerevisiae deletion strains, locus YMR001C, strain CDC5, hits give low values
[47] = S. cerevisiae deletion strains, locus YMR205C, strain PFK2 (second series), hits give low values
[48] = S. cerevisiae deletion strains, locus YMR277W, strain FCP1, hits give low values
[49] = S. cerevisiae deletion strains, locus YNL006W, strain LST8, hits give low values
[50] = S. cerevisiae deletion strains, locus YNL020C, strain ARK1, hits give low values
[51] = S. cerevisiae deletion strains, locus YNL161W, strain CBK1, hits give low values
[52] = S. cerevisiae deletion strains, locus YNL183C, strain NPR1, hits give low values
[53] = S. cerevisiae deletion strains, locus YNL207W, strain RIO2, hits give low values
[54] = S. cerevisiae deletion strains, locus YNL222W, strain SSU72, hits give low values
[55] = S. cerevisiae deletion strains, locus YNL307C, strain MCK1 (second series), hits give low values
[56] = S. cerevisiae deletion strains, locus YOL078W, strain AVO1, hits give low values
[57] = S. cerevisiae deletion strains, locus YOL136C, strain PFK27, hits give low values
[58] = S. cerevisiae deletion strains, locus YOR061W, strain CKA2, hits give low values
[59] = S. cerevisiae deletion strains, locus YOR119C, strain RIO1, hits give low values
[60] = S. cerevisiae deletion strains, locus YOR231W, strain MKK1, hits give low values
[61] = S. cerevisiae deletion strains, locus YOR329C, strain SCD5, hits give low values
[62] = S. cerevisiae deletion strains, locus YPL031C, strain PHO85, hits give low values
[63] = S. cerevisiae deletion strains, locus YPL153C, strain RAD53, hits give low values
[64] = S. cerevisiae deletion strains, locus YPL204W, strain HRR25, hits give low values
[65] = S. cerevisiae deletion strains, locus YPL209C, strain IPL1, hits give low values
[66] = S. cerevisiae deletion strains, locus YPL256C, strain CLN2, hits give low values
[67] = S. cerevisiae deletion strains, locus YPR025C, strain CCL1, hits give low values
[68] = S. cerevisiae deletion strains, locus YPR106W, strain ISR1, hits give low values
[69] = S. cerevisiae deletion strains, locus YPR111W, strain DBF20, hits give low values
[70] = S. cerevisiae deletion strains, strain NNK1, hits give low values
[71] = S. cerevisiae deletion strains, strain TSCII, hits give low values

Measured: normalized growth

CC(=O)c1sc(SCCS(=O)(=O)c2ccc(C)cc2)c2c1CC(C)(C)CC2=O
inactive: [1] 0.984 | [2] 1.01 | [3] 0.984 | [4] 0.98 | [5] 0.98 | [6] 0.992 | [7] 0.98 | [8] 0.969 | [9] 0.97 | [10] 0.978 | [11] 0.926 | [12] 0.935 | [13] 1.01 | [14] 0.962 | [16] 0.914 | [18] 0.973 | [19] 0.986 | [20] 0.97 | [21] 0.932 | [22] 0.97 | [24] 0.947 | [25] 0.963 | [27] 1.08 | [28] 0.987 | [29] 0.958 | [30] 0.979 | [31] 0.589 | [32] 0.982 | [33] 0.943 | [34] 0.985 | [35] 0.82 | [36] 0.995 | [37] 0.859 | [38] 0.936 | [39] 0.926 | [40] 0.98 | [42] 0.912 | [43] 0.931 | [44] 0.828 | [45] 0.948 | [46] 0.983 | [47] 0.923 | [48] 0.964 | [49] 0.967 | [50] 0.935 | [51] 0.973 | [52] 0.962 | [53] 1 | [54] 0.967 | [55] 0.913 | [56] 0.972 | [57] 0.896 | [58] 0.941 | [60] 0.94 | [61] 0.979 | [62] 0.818 | [65] 0.986 | [66] 0.956 | [67] 0.975 | [68] 0.978 | [69] 0.963 | [70] 0.991 | [71] 0.967
active: [15] 0.643 | [17] 0.267 | [23] 0.675 | [26] 0.498 | [41] 0.635 | [59] 0.653 | [63] 0.622 | [64] 0.653

CC(=O)c1sc(SCc2ccc(Cl)cc2)c2c1CC(C)(C)CC2=O
inactive: S. cerevisiae deletion strains, locus YAL013W, strain DEP1, hits give low values 0.97 | S. cerevisiae deletion strains, locus YBR229C, strain ROT2, hits give low values 1.06 | [8] 1.01 | S. cerevisiae deletion strains, locus YDL134C, strain PPH21, hits give low values 0.976 | S. cerevisiae deletion strains, locus YDR150W, strain NUM1, hits give low values 0.954 | S. cerevisiae deletion strains, locus YEL061C, strain CIN8, hits give low values 1.07 | S. cerevisiae deletion strains, locus YGR078C, strain PAC10, hits give low values 1 | [26] 0.793 | S. cerevisiae deletion strains, locus YHR087W, strain rtc3, hits give low values 1 | S. cerevisiae deletion strains, locus YJR043C, strain POL32, hits give low values 0.987 | S. cerevisiae deletion strains, locus YJR075W, strain HOC1, hits give low values 1.05 | S. cerevisiae deletion strains, locus YKL190W, strain CNB1, hits give low values 0.966 | S. cerevisiae deletion strains, locus YLR039C, strain RIC1, hits give low values 0.938 | S. cerevisiae deletion strains, locus YLR058C, strain SHM2 (second series), hits give low values 1.01 | S. cerevisiae deletion strains, locus YLR085C, strain ARP6, hits give low values 1.02 | S. cerevisiae deletion strains, locus YLR262C, strain YPT6, hits give low values 0.941 | S. cerevisiae deletion strains, locus YML094W, strain GIM5, hits give low values 1.01 | S. cerevisiae deletion strains, locus YMR219W, strain ESC1, hits give low values 1.03 | S. cerevisiae deletion strains, locus YMR263W, strain SAP30, hits give low values 0.936 | S. cerevisiae deletion strains, locus YMR307W, strain GAS1, hits give low values 1.03 | S. cerevisiae deletion strains, locus YNL128W, strain TEP1, hits give low values 0.981 | S. cerevisiae deletion strains, locus YNL153C, strain GIM3, hits give low values 0.971 | S. cerevisiae deletion strains, locus YNL298W, strain CLA4 (second series), hits give low values 0.952 | S. cerevisiae deletion strains, locus YNL322C, strain KRE1, hits give low values 0.993 | S. cerevisiae deletion strains, locus YNR030W, strain Alg12, hits give low values 0.941 | S. cerevisiae deletion strains, locus YPL055C, strain LGE1, hits give low values 1.12 | S. cerevisiae deletion strains, locus YPL241C, strain CIN2, hits give low values 0.907 | S. cerevisiae deletion strains, locus YPR135W, strain CTF4, hits give low values 0.819 | S. cerevisiae strains, strain wild type, hits give low values 0.955

Fc1cccc(F)c1NC(=S)Nc1cc(C(F)(F)F)cc(C(F)(F)F)c1
inactive: [1] 0.979 | [2] 0.979 | [3] 0.981 | [4] 0.982 | [5] 0.982 | [6] 0.992 | [7] 0.975 | [8] 0.991 | [9] 0.984 | [10] 0.979 | [11] 0.907 | [12] 0.987 | [13] 0.978 | [14] 0.986 | [15] 0.948 | [16] 0.907 | [17] 0.933 | [18] 0.976 | [19] 0.976 | [20] 0.981 | [21] 0.98 | [22] 0.977 | [23] 0.954 | [24] 0.933 | [25] 0.967 | [26] 0.981 | [27] 0.85 | [28] 1.01 | [29] 0.87 | [30] 0.981 | [31] 0.862 | [32] 0.919 | [33] 0.923 | [34] 0.979 | [35] 0.931 | [36] 1.06 | [37] 0.934 | [38] 0.931 | [39] 0.91 | [40] 0.977 | [41] 1.02 | [43] 0.948 | [44] 0.974 | [45] 0.907 | [46] 0.981 | [47] 0.95 | [48] 0.975 | [49] 0.977 | [50] 0.932 | [51] 0.98 | [52] 0.98 | [53] 0.985 | [54] 0.979 | [55] 0.918 | [56] 0.977 | [57] 0.928 | [58] 0.953 | [59] 0.997 | [60] 0.91 | [61] 0.986 | [62] 0.942 | [63] 0.939 | [64] 0.936 | [65] 0.991 | [67] 0.982 | [68] 0.981 | [69] 0.972 | [70] 0.974 | [71] 0.98
active: [42] 0.742 | [66] 0.829

From PubChem BioAssay AID1159580 (chemical genetic matrix, 2015)
